VACV mCherry inh – vaccinia inhibition (mCherry reporter) | Vaccinia virus mCherry reporter infection, fluorescence | Potency, µM (highest dose often 36.5 µM), for the others: at the highest dose activity change, negative = inhibition, actives largely listed as inhibitors | 0.63% of 310,000 active; calls by dose curve; tested in A549 cells; further: nearly all actives have a fitted effect of over 35% in size
Vaccinia Venus – vaccinia inhibition (Venus reporter) | AID 720580 | Potency, µM (series often up to 36.5 µM), for the others: at the highest dose activity change, negative = inhibition, usual class: inhibitors | 0.46% of 330,000 active | Vaccinia virus Venus reporter expression, fluorescence; calls by dose curve; tested in A549 cells; further: nearly all actives have a fitted effect of over 30% in size
AmpC inh no detg – inhibitors of E. coli AmpC beta-lactamase without detergent | 0.52% of 330,000 active | P00811 | AmpC nitrocefin hydrolysis, absorbance 480 nm, 0.0001% Triton | AID 485341 | Potency, µM (series often up to 57.1 µM), without a hit: top-dose activity change, negative = inhibition, actives largely listed as inhibitors;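 further: plate controls were no compound for no effect and no enzyme for full effect; nearly all actives have a fitted effect of over 20% in size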
Target sequence (P00811 whole entry, looked up): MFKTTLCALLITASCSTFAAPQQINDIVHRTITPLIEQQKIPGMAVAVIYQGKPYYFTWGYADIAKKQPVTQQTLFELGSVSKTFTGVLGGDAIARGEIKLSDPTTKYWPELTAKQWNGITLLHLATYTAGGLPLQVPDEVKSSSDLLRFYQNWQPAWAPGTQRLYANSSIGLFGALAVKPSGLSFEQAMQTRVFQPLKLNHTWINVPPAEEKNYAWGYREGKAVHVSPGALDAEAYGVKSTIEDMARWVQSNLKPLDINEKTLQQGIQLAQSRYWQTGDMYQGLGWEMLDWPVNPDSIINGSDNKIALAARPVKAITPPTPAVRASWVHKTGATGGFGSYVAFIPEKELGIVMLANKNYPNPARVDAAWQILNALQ
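AmpC (5.3 nM in the dispensed reagent) in 20 mM phosphate pH 7.0 with 0.01% (detergent screen) or 0.0001% Triton X-100 was preincubated with compounds for 15 min at room temperature. Nitrocefin was then added from an 800 uM solution, and hydrolysis was followed at 480 nm.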
AmpC detergent – inhibitors of E. coli AmpC beta-lactamase with detergent; P00811; AmpC hydrolysis of nitrocefin, absorbance 480 nm, 0.01% Triton; Potency, µM (highest dose often 114 µM), inactives show at the highest dose activity change, negative = inhibition, actives largely listed as inhibitors; 0.041% of 370,000 active; AID 485294;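 further: 0% = no-compound wells and -100% = no-enzyme wells; nearly all actives have a fitted effect of over 25% in size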
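AmpC (5.3 nM in the dispensed reagent) in 20 mM phosphate pH 7.0 with 0.01% (detergent screen) or 0.0001% Triton X-100 was preincubated with compounds for 15 min at room temperature. Nitrocefin was then added from an 800 uM solution, and hydrolysis was followed at 480 nm.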
An asterisk follows results filed as active; i = inactive; ? = inconclusive; · = no result shown; ! = not confirmed by another sample. Rows were chosen to be rich in hits. Some 1.1% of all compounds tested hit in one or more screens of this group. Unless noted, the call rests on the fitted dose curve; in most records, active means well fitted curve in the direction sought with a large enough effect; inconclusive means small, poorly fitted or top-dose-only effect, or another doubt; inactive means no such curve, though single readings can be large; an effect the other way counts as inactive or inconclusive. Unless noted, on the % scale 0 is the no-effect control and ±100 the full control effect; potency means the concentration at half of the fitted maximal effect.

SMILES | VACV mCherry inh | Vaccinia Venus | AmpC inh no detg | AmpC detergent
Cc1nnc(NC(=O)c2c(F)cccc2F)s1 | i | -16% | 18µM* | -15%
O=C(CSc1n[nH]c(-c2ccccn2)n1)Nc1ccc(Cl)cc1 | 7.9µM* | -26% | -35% | -4%
Fc1ccc(C2CC(c3ccccc3)n3ncnc3N2)cc1 (stereo not drawn) | · | -23% | -14% | -2%
CC(Oc1ccccc1)C(=O)N[C@@H]1C(=O)N2C(C(=O)O)C(C)(C)S[C@H]12 (stereo partly drawn) | i | -9% | · | ·
COc1ccc(NC(C)C(=O)N/N=C/c2ccc([N+](=O)[O-])s2)cc1 (stereo not drawn) | 8.9µM* | 13µM* | -25% | ?
Cc1ccc(/C=N/Nc2nncc(-c3ccccc3)n2)o1 | -15% | 4% | -27% | 1%
COC(=O)N1C(=O)[C@](c2ccccc2)(C(C)C)N1C(=O)OC | ? | -26% | 6% | -13%
CCn1nc(C)cc1C(=O)NCC1Cc2cccc(-c3cccnc3)c2O1 (stereo not drawn) | -17% | -14% | · | ·
Cc1cc(C)c2nc(SCC(=O)N3CC(=O)Nc4ccccc43)c(C#N)cc2c1 | ? | ? | 3.5µM* | 2%
Cc1c(O)nc(SCC(=O)Nc2ccc(Cl)cc2Cl)n(-c2ccc(F)cc2)c1=O | -2% | -3% | · | 21%
CC(=O)Nc1cccc(-c2cnc(N)c(C(=O)c3cccnc3)n2)c1 | 13µM* | 10µM* | -27% | ·
Cn1nc(-c2ccncc2)nc2c(=O)n(C)c(=O)nc1-2 | 0.89µM* | 1µM* | · | ·
Cc1ccc(-n2nc3c(N4CCC(C(=O)NCCc5ccccc5)CC4)nnc(C)c3c2C)cc1 | 10µM* | 11µM* | · | -2%
COc1ccc(-c2cnc3c(NC=O)cc(-c4ccc(F)cc4)cn23)cc1OC | 11µM* | ? | · | ·
O=C(c1ccc(Cl)cc1)C(CN1CCCCC1)c1ccccc1 (stereo not drawn) | ? | 11µM* | -25% | 0%
COc1cccc(/C=N/NC(=O)CNC(=O)C(c2ccccc2)c2ccccc2)c1O | 3.5µM* | ? | -30% | 1%
Cc1c(C(=O)NC(=S)Nc2ccc(NC(=O)c3cccs3)cc2)oc2ccccc12 | -8% | -8% | 18µM* | ?
COc1ccc(C[C@@H]2C(=O)N[C@H](C)C(=O)N(C)[C@@H]3Cc4ccc(cc4)Oc4cc(ccc4O)C[C@H](C(=O)N[C@@H](C)C(=O)N[C@H](C)C(=O)N2C)N(C)C3=O)cc1 | 158µM* | 0.28µM* | · | ·
Cc1ccc(C(=O)N[C@@H](C)CN2C3=NC[C@@H](Cc4ccccc4)N3C[C@H]2Cc2ccc(O)cc2)cc1Br | ? | ? | -1% | 6%
Cc1cnc(-n2ncc(C(=O)N(C)CCc3ccccn3)c2-c2cccs2)nc1-c1ccc(F)cc1 | -17% | -5% | · | ·
COc1ccc(/C=C2/SC(=S)N(CCC(=O)N3CCN(C)CC3)C2=O)cc1 | -10% | -25% | 74% | 1%
C/C(=N\NC(=S)Nc1cccc(C)c1)c1ccccc1 | -25% | -24% | -47% | 0%
CCc1ccc(/C=c2\s/c(=C\C(=O)C(C)(C)C)[nH]c2=O)cc1 | · | -25% | -26% | 4%
O=[N+]([O-])c1ccccc1/C=C/c1ccnc2ccccc12 | -4% | -23% | · | ·
CCS(=O)(=O)c1ncc(Cl)c(C(=O)Nc2ccc(S(=O)(=O)N(C)c3ccccc3)cc2)n1 | -28% | 14µM*! | 25% | 3%
SMILES | VACV mCherry inh | Vaccinia Venus | AmpC inh no detg | AmpC detergent
CCC(=O)N/C(N)=N/c1nc(C)c2cc(C)c(C)cc2n1 | ? | ? | -16% | -7%
CC(=O)Nc1cc(OC(C)=O)c2nonc2c1OC(C)=O | 7.9µM* | 7.9µM* | -14% | ?
CC(C)C(=O)NC(c1cccs1)c1cc([N+](=O)[O-])c2cccnc2c1O (stereo not drawn) | 11µM* | ? | -49% | ?
Cc1[nH]n(-c2ccccc2)c(=O)c1/C=N/Nc1nncc(-c2ccccc2)n1 | 4µM* | ? | -26% | 1%
O=C1Nc2cc(C(=O)NCCN3CCCCCC3)ccc2S/C1=C/c1ccccc1F | ? | 13µM* | · | ·
COc1ccc(OC)c([C@@H](O)[C@H](C)N)c1 | i | -7% | · | ·
O=C(CN1Cc2ccccc2OC(c2ccsc2)C1)NCC1OCCc2ccccc21 (stereo not drawn) | 0% | 0% | · | ·

Compound activity (PubChem BioAssay)
